SMN2 splice up: SMN2 splice variant enhancement; HEK293 SMN2-luciferase splicing reporter, luminescence, 30-36 h; Potency, µM (doses to about 46.1 µM), for the others: at the top dose activity change, positive = activation, most hits filed as activators; 2.8% of 210,000 active; AID 1458; also: % of control where 0% means no effect; nearly all actives have a fitted effect of over 55% in size
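qHTS luciferase splicing reporter: luminescence rises when SMN2 exon 7 is included in transfected HEK293 cells. Compound exposure lasted 30-36 h at 37C, with 4.5 mM final sodium butyrate as control, followed by a ONE-Glo read.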
FLuc counter: inhibits or activates purified firefly luciferase, miR-21 counter-screen; P08659; purified FLuc, Km substrates, luminescence inhibition; Potency, µM (top dose mostly 57.5 µM), for inactives: top-dose activity change, negative = inhibition, actives largely listed as inhibitors; 6.9% of 360,000 active;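 also: plate controls were vehicle for no effect and reference inhibitor for full effect; nearly all actives have a fitted effect of over 55% in size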
Target sequence (P08659 whole entry, looked up): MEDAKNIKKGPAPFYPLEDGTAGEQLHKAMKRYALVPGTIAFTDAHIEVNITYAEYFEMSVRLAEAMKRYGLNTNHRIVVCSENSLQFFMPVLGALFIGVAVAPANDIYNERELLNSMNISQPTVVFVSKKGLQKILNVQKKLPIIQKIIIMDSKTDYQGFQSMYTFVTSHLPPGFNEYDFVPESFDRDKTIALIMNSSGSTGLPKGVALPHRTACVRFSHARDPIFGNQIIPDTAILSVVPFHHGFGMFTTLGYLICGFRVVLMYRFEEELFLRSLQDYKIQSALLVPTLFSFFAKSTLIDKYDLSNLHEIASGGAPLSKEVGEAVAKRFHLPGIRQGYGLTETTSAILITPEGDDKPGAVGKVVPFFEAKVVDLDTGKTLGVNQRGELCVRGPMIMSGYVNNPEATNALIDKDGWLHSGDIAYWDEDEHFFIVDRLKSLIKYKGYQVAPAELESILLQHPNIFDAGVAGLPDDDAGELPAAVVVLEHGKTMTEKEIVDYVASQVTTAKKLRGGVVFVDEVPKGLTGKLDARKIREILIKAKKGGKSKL
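Purified P. pyralis luciferase, 10 nM final, with Km-level 10 uM D-luciferin and 10 uM ATP in 50 mM Tris acetate pH 7.5, 10 mM Mg acetate, 0.01% Tween-20, 0.05% BSA; 6-point qHTS titration about 60 µM downward; luminescence read.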
KinaseGlo FLuc: blocks Kinase-Glo luciferase, a counter-screen artifact; Kinase-Glo luciferase, ATP luminescence, 8 min; 0.28% of 200,000 active; Q27757; Potency, µM (series often up to 38.3 µM), for the others: top-dose activity change, negative = inhibition, hits mostly inhibitors; also: % is scaled to controls: 0 for no effect and ±100 for the full control effect; nearly all actives have a fitted effect of over 60% in size
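Luminescence was the read-out, taken after 8-minute incubation at ambient temperature. Luciferase turned over luciferin with 10 uM ATP in imidazole pH 7.2 buffer containing KCl, MgCl2, Tween 20 and BSA.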
NPC1 promoter act: activators of NPC1 promoter; 2.4% of 320,000 active; Potency, µM (titrated, usually from 9.22 µM), inactives show at the highest dose activation, actives largely listed as activators; Huh7 NPC1 promoter luciferase reporter, 24 h; also: % of control where 0% means no effect; nearly all actives have a fitted effect of over 60% in size
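In 1536-well qHTS, Huh7 cells harboring an NPC1 promoter–luciferase construct received compound for 24 h; activation was quantified by luminescence following luciferase reagent addition.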
ELG1 genotoxic: genotoxicity induction in ELG1-luciferase HEK293T cells; 1.3% of 330,000 active; HEK293T ELG1-luciferase reporter, luminescence, 16 h; AID 504466; Potency, µM (series often up to 46 µM), without a hit: at the top dose activity change, positive = activation, actives largely listed as activators; also: % of control where 0% means no effect; nearly all actives have a fitted effect of over 60% in size
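Luminescence read-out: rising ELG1-luciferase signal, reflecting elevated ELG1 protein under genetic stress, flags genotoxic compounds. Cells were treated for 16 hr at 37 °C before ONE-Glo detection.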
Rab9 prom act: Rab9 promoter activation; Huh7 Rab9 promoter-luciferase reporter, luminescence, 24 h; Potency, µM (titrated, usually from 9.22 µM), without a hit: top-dose activation, negative = inhibition, actives largely listed as activators; 2.8% of 320,000 active; AID 485297; also: % of control where 0% means no effect; nearly all actives have a fitted effect of over 60% in size
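Luminescence read-out: Huh7 cells stably expressing Rab9-luciferase, treated 24 h with compound at 37 °C, then lysed with luciferase reagent for 10 min at ambient before reading.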
Starred values were filed as active, the others as inactive; [ ] = remark or other dose. A selection: hits, their analogues and other compounds. The true share with any hit is near 7.4%. Calls follow the shape of the dose curve; as a rule, active = well fitted curve in the direction sought with a large enough effect; inconclusive = small, poorly fitted or top-dose-only effect, or another doubt; inactive = no such curve, though single readings can be large; an effect the other way counts as inactive or inconclusive. Potency is read from the fitted curve at half-maximal effect.

For CCOc1ccc(/C=C/c2nc(C#N)c(NCCc3ccccc3)o2)cc1 the results were SMN2 splice up -1% and FLuc counter 2%.
Screening CC(C)(C)NS(=O)(=O)c1ccc(NC(=O)c2cc(-c3ccccc3)nc3ccccc23)cc1 returned SMN2 splice up 5%, FLuc counter -6%, KinaseGlo FLuc -6%, NPC1 promoter act -4%, ELG1 genotoxic -11% and Rab9 prom act 0%.
`COc1cccc(-n2nnc(-c3nc(-c4ccccc4F)no3)c2C)c1` gave FLuc counter 2.4µM*.
Screening C/C(=N/Nc1ccccc1C(=O)O)c1cccs1 returned FLuc counter 19µM*, NPC1 promoter act inconclusive, ELG1 genotoxic inconclusive and Rab9 prom act 3.5µM*.
CCOc1ccccc1CNC(=O)c1cccn1-c1nnc(N2CCCC2)s1 was read as FLuc counter -2%.
COc1ccc(-c2cc(C(=O)OCC(=O)N3CCCC3)c3ccccc3n2)cc1 was read as SMN2 splice up 32%, FLuc counter 6µM*, KinaseGlo FLuc -3%, NPC1 promoter act 15%, ELG1 genotoxic -2% and Rab9 prom act 15%.
O=C(O)CC/C(=C\c1ccc(Cl)c([N+](=O)[O-])c1)c1nc2ccccc2s1 was read as SMN2 splice up 0%, FLuc counter 8%, KinaseGlo FLuc -4%, NPC1 promoter act -5%, ELG1 genotoxic -4% and Rab9 prom act -11%.
`COc1ccc(/C=N/NC(=O)c2ccc(O)cc2O)cc1CSc1ccccn1` gave SMN2 splice up 7%, FLuc counter 27µM*, KinaseGlo FLuc -3%, NPC1 promoter act 1%, ELG1 genotoxic 4% and Rab9 prom act 3%.
CCOc1ccc2nc(NC(=O)CSc3nc(-c4ccccc4)c(C#N)c(=O)[nH]3)sc2c1 was read as FLuc counter 17µM*, NPC1 promoter act 0%, ELG1 genotoxic 11% and Rab9 prom act 2%.
CC(=O)n1c(COS(C)(=O)=O)nc2ccccc21 was read as SMN2 splice up -12%[9.22 µM] and KinaseGlo FLuc -2%[7.66 µM].
Screening COc1cc(/C=N/N=C2/NC(=O)C(Cc3ccc(F)cc3)S2)ccc1O (configuration not stated) returned SMN2 splice up 31%, FLuc counter 2.7µM*, KinaseGlo FLuc -7%, NPC1 promoter act 17%, ELG1 genotoxic inconclusive and Rab9 prom act 25%.
CC(=O)c1cccc(NC(=S)NC(=O)c2ccccc2Cl)c1 was read as SMN2 splice up 17%, FLuc counter inconclusive, KinaseGlo FLuc -2%, NPC1 promoter act 16%, ELG1 genotoxic 4% and Rab9 prom act 11%.
`COCCCNC(=O)c1[nH]c2cc(OC)ccc2c1Sc1ccc(C)cc1` gave FLuc counter -1%.
For COc1ccc(-c2nc3ccccc3s2)cc1NC(C)=O the results were SMN2 splice up 11µM*, FLuc counter 6.7µM*, KinaseGlo FLuc -2%, NPC1 promoter act 2.5µM*, ELG1 genotoxic 16µM* and Rab9 prom act 2.2µM*.
`CC(C)NC(=O)c1cc(-c2ccco2)on1` gave SMN2 splice up 7%, FLuc counter inconclusive, KinaseGlo FLuc -7%, NPC1 promoter act inconclusive, ELG1 genotoxic inconclusive and Rab9 prom act inconclusive.
O=C(NCC(c1cccs1)S(=O)(=O)c1cccs1)c1ccccc1 (configuration not stated) was read as FLuc counter 4%.
Screening O=C(/C=C\Nc1ccc2c(c1)OCO2)c1ccc(Cl)s1 returned SMN2 splice up 3.5µM*, FLuc counter 0.24µM*, KinaseGlo FLuc -8%, NPC1 promoter act 0.4µM*, ELG1 genotoxic 0.82µM* and Rab9 prom act 0.32µM*.
`COc1ccc(-c2csc(-c3ccccc3)n2)c(OC)c1` gave SMN2 splice up 11µM*, FLuc counter 3.4µM*, KinaseGlo FLuc -13%, NPC1 promoter act inconclusive, ELG1 genotoxic 4.6µM* and Rab9 prom act inconclusive.
`COc1ccc(Nc2nc3ccccc3c3nnc(C)n23)cc1Cl` gave SMN2 splice up 0% and FLuc counter 24µM*.
